Test results taken from PubChem BioAssay (NCATS).
Inconclusive results are not listed. Active and inactive are the calls of the source. Calls come from the whole dose curve; as a rule, active = well fitted inhibition curve with a large enough effect; inconclusive = small, poorly fitted or top-dose-only effect; inactive = flat fitted curve, though single readings scatter.

Assays:
Test in all cases: Cytotoxic Profiling of Annotated Libraries Using Quantitative High-Throughput Screening (AID 1296008); note: nearly all actives have a fitted effect of over 60% in size
Conditions in all cases: Five cell lines viability, CellTiter-Glo ATP luminescence, 48-72 h; max response: hits give low values
CRL-7250 = normal cell line; tested on: CRL-7250
Summary of the method: (§1)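 Cytotoxicity was measured as CellTiter-Glo ATP luminescence, read after 10 min at room temperature. Compound treatment of the cells lasted 48 or 72 hr at 37 degrees Celsius in a qHTS format.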

HEK293 = tested on: HEK293
Summary of the method: as §1

HaCat = tested on: HaCat
Summary of the method: as §1

KB-3-1 = tested on: KB-3-1
Summary of the method: as §1

NIH3T3 = tested on: NIH3T3
Summary of the method: as §1

Measured: max response
% is set by controls: 0 for no effect and ±100 for the full control effect.

C=C1C2(C)CC3C4(C)OC(C5OC56C4=CC(=O)OC6(C)C)C3(C)C13C(=O)OC(C)C3(O)C2=O (stereo not given)
inactive: CRL-7250 -6.5% | HEK293 -4.51% | HaCat | KB-3-1 7.16% | NIH3T3 2.35%

CC(C)CC(c1c(O)c(C=O)c(O)c(C=O)c1O)C1CCC(C)(O)C2CC(C(C)(C)O)CCC12C (stereo not given)
inactive: CRL-7250 -4.35% | HEK293 -7.48% | HaCat | KB-3-1 | NIH3T3 0.233%

COC(=O)[C@]1(Cc2ccc(O)c(CC=C(C)C)c2)OC(=O)C(O)=C1c1ccc(O)cc1
inactive: CRL-7250 1.22% | HEK293 3.25% | HaCat | KB-3-1 | NIH3T3 0.954%

C/C=C(/C)C(=O)O[C@@H]1C[C@@H](OC(=O)/C(C)=C\C)[C@@]2(C)C3C(=O)C=C(C)C2C3C1(C)C
inactive: CRL-7250 -3.44% | HEK293 -8.78% | HaCat | KB-3-1 | NIH3T3 4.88%

COc1ccc(C2C(C(=O)O)C(C(=O)O)C2c2ccc(OC)cc2O[C@@H]2O[C@H](CO)[C@@H](O)[C@H](O)[C@H]2O)c(O[C@@H]2O[C@H](CO)[C@@H](O)[C@H](O)[C@H]2O)c1 (stereo not given in full)
inactive: CRL-7250 -9.53% | HEK293 -17.5% | HaCat 0.767% | KB-3-1 -1.86% | NIH3T3

C=C1C2CCC3C(CCC4[C@@]3(C)CCC[C@@]4(C)C(=O)O)(C2)[C@@H]1OC(=O)/C(C)=C\C (stereo not given in full)
inactive: CRL-7250 -44.5% | HEK293 -104% | HaCat -0.634% | KB-3-1 2.48% | NIH3T3

Cc1onc(-c2ccccc2Cl)c1C(=O)N(C)c1ccc(Cl)cc1
inactive: CRL-7250 | HEK293 -12.8% | HaCat | KB-3-1 4.59% | NIH3T3
